Compound activity (PubChem BioAssay)
Most compounds without a hit are left out; they make up all but 10% or so of the library.
HP1b chromo inh: HP1-beta chromodomain-methylated histone interaction inhibition. P83916. AlphaScreen HP1-beta / biotin-H3K9me3 peptide binding. Potency, µM (doses to about 114 µM), for the others: top-dose activity change, negative = inhibition, usual class: inhibitors. 0.56% of 390,000 active. AID 540317; note: nearly all actives have a fitted effect of over 70% in size
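HP1-beta protein (50 nM final) preincubated 30 min at room temperature with biotinylated H3(1-18)K9me3 peptide (50 nM) in PBS pH 7.4, 0.01% Tween-20, then compound added for 30 min. AlphaScreen streptavidin donor/nickel chelate acceptor beads (10 ug/mL final), 30 min dark, luminescence read.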
GLS inh: glutaminase GLS (human) inhibition. O94925. GLS enzymatic activity, qHTS titration. Potency, µM (series often up to 45.5 µM), inactives show top-dose activity change, negative = inhibition, usual class: inhibitors. 0.21% of 410,000 active; note: % is set by controls: 0 for no effect and ±100 for the full control effect
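Glutamate formation by hKGA was monitored fluorometrically using coupled glutamate oxidase, HRP and Amplex Red. Substrate was added as 1 mM L-glutamine solution; incubation was 30 min at RT after an initial read.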
G9a inh: blocks human histone lysine methyltransferase G9a. Q96KQ7. G9a H3K9 monomethylation, AlphaScreen, 2 h. Potency, µM (top dose mostly 102 µM), without a hit: at the highest dose activity, negative = inhibition, usual class: inhibitors. 8.8% of 350,000 active. AID 504332; note: % is set by controls: 0 for no effect and ±100 for the full control effect; nearly all actives have a fitted effect of over 75% in size
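Readings reflect AlphaScreen signal from monomethyl-H3K9 antibody detection. HMT at 20 nM; substrate b-H3K9 500 nM; cofactor SAM 20 uM; 2 h RT reaction; compounds tested as titrations in qHTS with 15 min preincubation.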
JMJD2A Tudor inh: inhibitors of human JMJD2A Tudor domain | O75164 | AlphaScreen JMJD2A-Tudor / H3K4me3 peptide binding | Potency, µM (doses to about 114 µM), for inactives: at the top dose activity change, negative = inhibition, usual class: inhibitors | 4.4% of 390,000 active; note: % is set by controls: 0 for no effect and ±100 for the full control effect; nearly all actives have a fitted effect of over 50% in size
Target sequence (O75164 whole entry, looked up, the tested form may be a part): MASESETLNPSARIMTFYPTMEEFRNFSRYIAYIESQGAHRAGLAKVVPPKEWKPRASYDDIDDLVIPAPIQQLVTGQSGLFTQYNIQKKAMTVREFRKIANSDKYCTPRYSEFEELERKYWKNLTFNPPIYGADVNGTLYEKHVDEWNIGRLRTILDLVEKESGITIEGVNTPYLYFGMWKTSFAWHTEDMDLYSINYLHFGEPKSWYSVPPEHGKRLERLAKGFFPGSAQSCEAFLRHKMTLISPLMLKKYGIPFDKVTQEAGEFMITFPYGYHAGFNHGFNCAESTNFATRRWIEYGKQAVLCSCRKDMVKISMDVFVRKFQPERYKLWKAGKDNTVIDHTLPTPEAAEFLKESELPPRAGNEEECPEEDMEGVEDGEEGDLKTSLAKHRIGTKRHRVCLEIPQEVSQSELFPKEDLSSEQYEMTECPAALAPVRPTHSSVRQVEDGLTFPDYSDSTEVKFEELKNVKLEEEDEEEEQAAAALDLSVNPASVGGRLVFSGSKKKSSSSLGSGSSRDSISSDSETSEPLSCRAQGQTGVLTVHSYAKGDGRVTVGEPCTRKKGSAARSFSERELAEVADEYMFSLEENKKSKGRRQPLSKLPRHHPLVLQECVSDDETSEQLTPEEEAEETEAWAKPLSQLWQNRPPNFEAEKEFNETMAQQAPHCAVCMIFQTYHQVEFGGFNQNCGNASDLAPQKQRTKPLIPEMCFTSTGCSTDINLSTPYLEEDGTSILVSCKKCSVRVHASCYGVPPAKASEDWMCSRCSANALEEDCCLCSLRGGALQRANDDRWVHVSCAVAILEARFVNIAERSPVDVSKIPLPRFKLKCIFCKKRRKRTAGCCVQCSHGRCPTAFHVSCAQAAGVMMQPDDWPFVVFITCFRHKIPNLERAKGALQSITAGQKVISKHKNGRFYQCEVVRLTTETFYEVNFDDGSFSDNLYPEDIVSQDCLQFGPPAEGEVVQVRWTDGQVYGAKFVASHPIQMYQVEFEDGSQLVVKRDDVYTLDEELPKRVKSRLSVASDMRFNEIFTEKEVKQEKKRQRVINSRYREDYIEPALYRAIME
BAZ2B block: blocks human BAZ2B | Potency, µM (doses to about 114 µM), for inactives: top-dose activity change, negative = inhibition, hits mostly inhibitors | AID 504333 | AlphaScreen BAZ2B-H3K14Ac peptide displacement | Q9UIF8 | 4.4% of 360,000 active; note: % is set by controls: 0 for no effect and ±100 for the full control effect; nearly all actives have a fitted effect of over 60% in size
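Complex of BAZ2B and biotin-H3K14Ac (50 nM apiece) forms over 30 min at RT, then faces library compounds up to 110 uM for another 30 min; AlphaScreen beads added, 20 min dark incubation, luminescence read.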
The depositor's hits bear a star; ? = inconclusive; nt = no result given; ! = not active in a repeat; [ ] = remark or other dose. Calls come from the whole dose curve; as a rule, active = well fitted curve in the direction sought with a large enough effect; inconclusive = small, poorly fitted or top-dose-only effect, or another doubt; inactive = no such curve, though single readings can be large; an effect the other way counts as inactive or inconclusive. Potency is the fitted concentration of half-maximal effect.

SMILES | HP1b chromo inh | GLS inh | G9a inh | JMJD2A Tudor inh | BAZ2B block
COc1ccc(N=Nc2nc(-c3ccccc3)c(-c3ccccc3)[nH]2)cc1 | 28µM* | 20% | 16µM* | 8.9µM* | 8.9µM*
CC(=O)c1ccc(OCC(=O)Nc2cccc(S(=O)(=O)N3CCCC3)c2)cc1 | 22% | -4% | 20µM* | -16% | -2%
Cc1ccc(CN2C(=O)c3ccccc3C2c2nnnn2C(C)C)cc1 (configuration not stated) | nt | -9% | nt | nt | nt
CCOc1ccc(C2/C(=C(\O)c3ccc(OC)c(OC)c3)C(=O)C(=O)N2c2cc(C)on2)cc1OC (configuration not stated) | 1% | 21% | ? | -35% | -22%
O=C(CSc1nc(-c2cccs2)cc(C(F)(F)F)n1)Nc1cc(OCC(F)(F)F)cc([N+](=O)[O-])c1 | -4% | 8% | -17%[59 µM] | 22µM* | -7%
O=C(C[n+]1ccc(-c2cc(C(=O)Nc3cccc(C(F)(F)F)c3)c3ccccc3n2)cc1)c1cccc([N+](=O)[O-])c1 | ? | -8% | 50µM* | -15% | nt
O=C(CN1CCCCC1)N/N=C/c1ccccc1Br | 11% | 9% | nt | -6% | ?
O=C(CN1CCSCC1)N/N=C/c1ccccc1F | ? | -22% | 1%[12.7 µM] | 3.2µM* | 50µM*
C/C(=N\NC(=O)c1ccc(N(C)C)cc1)c1ccc(C)cc1C | 20% | -16% | ? | -26% | ?
CCCCCc1ccc(CC(=O)Nn2c(C)nc3ccccc3c2=O)cc1 | 6% | -1% | 6%[12.7 µM] | -19% | -8%
O=c1c2ccccc2nnn1Cc1cccc2ccccc12 | 106% | 0% | 133% | 48% | 21%
Cc1cc(OCCn2cnc3ccccc3c2=O)cc(C(C)C)c1 | 14% | -12% | -2%[59 µM] | 79µM* | -6%
CCOC(=O)c1c(NC(C)=O)sc(/C(C)=N/Nc2ccc(C(=O)O)cc2)c1C | -8% | 36% | 32µM* | -33% | ?
CC/C(=N/Nc1ccc(Cl)cc1)c1cnnc(SC)n1 | 43% | -23% | 5.6µM* | ? | -33%
O=C(c1ccc2c(c1)N(Cc1cccc(Cl)c1)C(=O)c1ccccc1S2(=O)=O)N1CCC(Cc2ccccc2)CC1 | 13% | -3% | -4%[59 µM] | -24% | 0%
COc1cc(C)c(CNc2ccc(OC)c(OC)c2)cc1C | nt | nt | ? | nt | 45µM*
Cc1c(CCC(=O)NCc2ccc(F)cc2)c(=O)oc2cc(O)ccc12 | 74% | 43% | 20%[59 µM] | -3% | 26%
COc1ccc(/C=N/Nc2ccc(C(=O)O)cc2)cc1OC | 38% | 13% | -36% | -17% | -11%
Cn1c(/C(C#N)=C/c2ccccc2Br)nc2ccccc21 | 40% | -17% | 0.4µM* | -17% | 10%
CCOC(=O)/C=c1\s/c(=C\c2sccc2C)c(=O)n1CC(=O)NCc1ccc(C)cc1 | nt | nt | 22% | nt | -4%
O=C(O)c1cccc2c1C(=O)c1ccccc1-2 | 12% | 3% | nt | -2% | -8%
O=C(c1nc2n(n1)C(c1ccc(Cl)cc1)C=C(c1ccccc1)N2)N1CCOCC1 (configuration not stated) | 14% | 2% | 3.5µM* | -24% | -33%
Cc1sc2c(c1C)c(=O)n(-c1cccc(C(F)(F)F)c1)c(=O)n2Cc1ccccc1C#N | 50% | -5% | 24%[59 µM] | -14% | 33%
NC(=O)CC(NC(=O)c1ccccc1)c1ccc(N2CCc3ccccc3C2)c([N+](=O)[O-])c1 (configuration not stated) | 25% | 1% | nt | ? | ?
c1csc(-c2nc3ccccn3c2NC2CCCCC2)c1 | 17% | 0% | ? | -13% | ?
SMILES | HP1b chromo inh | GLS inh | G9a inh | JMJD2A Tudor inh | BAZ2B block
CN1/C(=C/C=C(C#N)C#N)C(C)(C)c2ccccc21 | 13% | 2% | nt | -18% | 3%
CCN(CC)c1ccc(NC(=O)c2cnn(CC)c2)cc1 | ? | 53% | 16µM* | ? | 40µM*
COc1ccccc1NC(=O)C(C)OC(=O)C1CC(=O)N(c2ccc3c(c2)OCCO3)C1 (configuration not stated) | 17%[57 µM] | 28% | 75% | -18% | 2%
O=C(Cc1cccs1)NNC(=S)NC(=O)c1ccccc1 | 19% | 19% | ? | 50µM* | 10%
Cc1ccc(S(=O)(=O)NCCSc2nnc(N)s2)cc1 | 41% | 6% | 13µM* | -7% | 9%
CC[n+]1c(/C=C(\C)Nc2ccccc2)sc2ccccc21 | 24% | -8% | ? | -24% | 50µM*
O[C@@](CCN1CCCCC1)(c1ccccc1)C1CCCCC1 | nt | nt | 23%[21.5 µM] | nt | nt
CCCOc1ccccc1-c1nc2n[nH]nc2c(=O)[nH]1 | 41% | 14% | 14µM*! | -1% | nt
Cc1ccc(NC(=O)NNS(=O)(=O)c2ccc(Br)cc2)cc1 | 24% | 14% | 10%[12.7 µM] | -2% | 15%
C=CCNC(=S)Nc1cc(C)ccn1 | 30% | -5% | 1.6µM* | -9% | -1%
COc1cccc(NC(=O)CC2C(=O)OCCN2Cc2ccccc2)c1 (configuration not stated) | 87% | 0% | -32%[59 µM] | -8% | 0%
c1ccc(-c2cccc(-c3ccccn3)n2)nc1 | 31% | 6% | -11% | 20µM* | 18µM*
CCN(CC)CCOC(=O)c1ccc(NC(=O)c2cc3cccc(OC)c3oc2=O)cc1 | 12% | -3% | ? | -28% | -13%
O=C1N2CCCCC1(Sc1ccccc1)CCC2 (configuration not stated) | nt | 1% | nt | nt | nt
COc1cc(CNn2c(C)n[nH]c2=S)cc(Cl)c1OCC(=O)NC(C)(C)C | 52% | -25% | nt | 56µM* | -7%
CC1CCN(C(=O)C2CCN(CC(C)c3ccccc3)CC2)CC1 (configuration not stated) | ? | -3% | ? | ? | 59%
